Akt phos inh: blocks phosphorylation of Akt; Neuro2A IGF-stimulated pAkt S473 HTRF, 20 min; stronger effect = lower value; activity change, % for hits at 50 µM; 360,000 compounds, 0.32% hits; AID 651550; in the data active = activity change below about -80%; inconclusive = mostly about -51% to -80%; also: % is scaled to controls: 0 for no effect and ±100 for the full control effect
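Neuro2A cells in DMEM with 0.5% FBS, overnight at 37 deg C, given compound at single 50 µM final, then IGF (6 nM final) for 20 min at 37 deg C. Lysed; phospho-Akt Ser473 by HTRF after 24 h, 665/615 ratio.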
RGS4 inh: blocks human RGS4-accelerated GTP hydrolysis | Transcreener GDP fluorescence polarization, RGS4-accelerated GTP hydrolysis | 390,000 compounds, 0.039% hits | P49798 | Potency, µM (series often up to 114 µM), for inactives: top-dose activity change, negative = inhibition, most hits filed as inhibitors; active = well fitted curve in the direction sought with a large enough effect; inconclusive = small, poorly fitted or top-dose-only effect, or another doubt; inactive = no such curve, though single readings can be large; an effect the other way counts as inactive or inconclusive; also: potency is read from the fitted curve at half-maximal effect; % is scaled to controls: 0 for no effect and ±100 for the full control effect; nearly all actives have a fitted effect of over 75% in size
Target sequence (P49798 whole entry, looked up): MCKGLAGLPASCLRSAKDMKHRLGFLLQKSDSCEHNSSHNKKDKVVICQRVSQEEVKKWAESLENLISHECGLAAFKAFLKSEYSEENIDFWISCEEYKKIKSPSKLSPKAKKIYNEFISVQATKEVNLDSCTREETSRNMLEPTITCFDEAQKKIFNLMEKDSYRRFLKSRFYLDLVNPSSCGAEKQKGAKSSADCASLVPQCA
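MLSMR compounds (23 nl, pin-transferred) preincubated 10 min at room temperature with a 500nM (2x) first reagent, then RGS4 at 900nM (2x) plus Transcreener GDP mix added; fluorescence polarization (620/688 nm) read before and after 90 min at 30 °C.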
GRP78 ERSR act: ER stress response induction in glioma; 420,000 compounds, 0.02% hits; AID 602332; U87-MG GRP78 promoter luciferase reporter, 16 h; Potency, µM, for the others: at the highest dose activation, actives largely listed as activators; active = well fitted curve in the direction sought with a large enough effect; inconclusive = small, poorly fitted or top-dose-only effect, or another doubt; inactive = no such curve, though single readings can be large; an effect the other way counts as inactive or inconclusive; also: potency is read from the fitted curve at half-maximal effect; series mostly up to about 76 µM; % of control where 0% means no effect; nearly all actives have a fitted effect of over 35% in size
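Stably transfected U87-MG human glioma cells carrying a GRP78-based luminescent sensor were seeded at 1000 cells/well, pin-dosed with compounds and incubated 16 h. Luciferase reagent was then added, and end-point luminescence was read after 10 min at room temperature.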
Six1-Eya2 inh: blocks human Six1 binding to Eya2 | AlphaScreen GST-Six1/His-Eya2 binding, biochemical; stronger effect = lower value | 360,000 compounds, 0.56% hits | activity change, % (test concentration not listed); also: % is scaled to controls: 0 for no effect and ±100 for the full control effect
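Homogeneous AlphaScreen proximity assay pairing GST-Six1 with His-tagged Eya2 (added as 5X mix: 250 nM and 500 nM) in 50 mM Tris pH 8.0, 300 mM NaCl, 1 mM TCEP. Glutathione donor and nickel acceptor beads; 1 h, 37 °C, dark.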
CtBP-E1A blk: inhibitors of CtBP/E1A interaction; AlphaScreen GST-E1A/His-CtBP binding, 1536-well; stronger effect = lower value; activity change, % (test concentration not listed); 340,000 compounds, 0.49% hits; AID 651724; also: % is scaled to controls: 0 for no effect and ±100 for the full control effect
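Homogeneous bead-based format: GST-tagged E1A captured on glutathione donor beads, His-tagged CtBP on nickel acceptor beads; compounds precede bead addition by 2 h at 37 °C.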
* marks the source's active call; other numbers are inactive results; ! = not active in a repeat; [ ] = another dose, or the depositor's remark. Compounds with a hit are over-represented: about 0.88% of the library has one in this group of screens. Rule as the data show it, unless noted: active = activity change below about -65%; inconclusive = mostly about -30% to -63%; inactive = weaker than that.

What do the screens show for `COc1cc(OC)cc(C(=O)Nc2cccc3cccnc23)c1`?
Akt phos inh: inactive; RGS4 inh: -19%; GRP78 ERSR act: -3%; Six1-Eya2 inh: 7; CtBP-E1A blk: -5

Results for COc1ccc(CC(=O)Nc2ccc(C(=O)Nc3ccccc3C(=O)O)cc2)cc1OC ?
Akt phos inh: inactive; RGS4 inh: -13%; GRP78 ERSR act: -3%; Six1-Eya2 inh: -76*; CtBP-E1A blk: -67*

Results for CN(C)/[N+]([O-])=N/Oc1ccc([N+](=O)[O-])cc1[N+](=O)[O-] ?
GRP78 ERSR act: -11%

Results for COC(=O)COc1ccc(/C=N/NC(=O)c2ccc(N(Cc3ccccc3)S(C)(=O)=O)cc2)cc1 ?
Akt phos inh: inactive; RGS4 inh: 18%; GRP78 ERSR act: -13%; Six1-Eya2 inh: -75*; CtBP-E1A blk: -79*

What do the screens show for `Cc1nonc1CN(C)C(=O)C1CC12CCN(C(=O)/C=C/c1cccc(Cl)c1)CC2` (stereo not given)?
GRP78 ERSR act: -1%

What do the screens show for `O=c1[nH]cnc2c1sc1nc3c(c(-c4ccc(Cl)cc4)c12)CCC3`?
Akt phos inh: inactive; RGS4 inh: 17%; GRP78 ERSR act: -8%; Six1-Eya2 inh: inconclusive; CtBP-E1A blk: -71*

What do the screens show for `COc1ccc(C2(C(=O)NCC3Cc4cccc(-c5nc(C)cnc5C)c4O3)CCCC2)cc1` (stereo not given)?
GRP78 ERSR act: -7%

How did CN(CCO)C(=O)c1cn(C2CCN(Cc3c(F)cccc3Cl)CC2)nn1 do in these assays?
GRP78 ERSR act: -4%

How did CCn1cc(CNC(=O)/C=C/c2cnn(C)c2)c(C)n1 do in these assays?
Akt phos inh: inactive; RGS4 inh: -1%; GRP78 ERSR act: -3%; Six1-Eya2 inh: -15; CtBP-E1A blk: -14

Results for O=c1nc(N/N=C/c2ccccn2)cn[nH]1 ?
Akt phos inh: inactive; RGS4 inh: -10%; GRP78 ERSR act: -3%; Six1-Eya2 inh: -91*; CtBP-E1A blk: -91*

How did O=C(CCCCCCCCC#CI)Oc1ccccc1 do in these assays?
GRP78 ERSR act: 0%

How did O=[N+]([O-])c1cc([N+](=O)[O-])c2cccnc2c1Oc1ccccc1O do in these assays?
Akt phos inh: inactive; RGS4 inh: -26%; GRP78 ERSR act: -4%; Six1-Eya2 inh: -65*; CtBP-E1A blk: inconclusive

What do the screens show for `CCCCOC(=O)CSc1n[nH]c(=O)[nH]c1=O`?
Akt phos inh: -124%*; RGS4 inh: -23%; GRP78 ERSR act: 0%; Six1-Eya2 inh: 3; CtBP-E1A blk: 13

Results for O=C(O)c1cccc(N2C(=O)c3cccc4cccc(c34)C2=O)c1 ?
Akt phos inh: inactive; RGS4 inh: 23%; GRP78 ERSR act: -3%; Six1-Eya2 inh: 5; CtBP-E1A blk: -19

What do the screens show for `CCn1ccc(C(=O)NC2=C(C#N)CCC2)n1`?
Akt phos inh: -115%*; RGS4 inh: -19%[11.4 µM]; GRP78 ERSR act: -5%; Six1-Eya2 inh: 3; CtBP-E1A blk: 4

Results for O=C1C(Cl)=C(NCc2ccco2)C(=O)c2ccccc21 ?
Akt phos inh: inactive; RGS4 inh: 4%; GRP78 ERSR act: -4%; Six1-Eya2 inh: inconclusive; CtBP-E1A blk: inconclusive

What do the screens show for `Cc1cc(C(=O)CCl)c(C)n1-c1cccc(S(=O)(=O)N2CCOCC2)c1`?
Akt phos inh: inactive; RGS4 inh: -31%; GRP78 ERSR act: -12%; Six1-Eya2 inh: -69*; CtBP-E1A blk: -91*

How did COc1ccc(C(=O)Nc2ccc(-c3cn4ccsc4n3)cc2)cc1S(=O)(=O)N1CCOCC1 do in these assays?
Akt phos inh: inactive; RGS4 inh: 4%; GRP78 ERSR act: -4%; Six1-Eya2 inh: -77*; CtBP-E1A blk: -73*

Results for Clc1ccc(/C=C/c2ccnc3ccccc23)c(Cl)c1 ?
GRP78 ERSR act: -1%

Results for Oc1ccc(/C=N/NC(=S)Nc2cccnc2)c(O)c1O ?
Akt phos inh: inactive; RGS4 inh: -109%; GRP78 ERSR act: -1%; Six1-Eya2 inh: -89*; CtBP-E1A blk: -93*

How did CC12CCC(C(=O)N(CSC(=S)N/N=C\c3ccccc3O)C1=O)C2(C)C (stereo not given) do in these assays?
Akt phos inh: inactive; RGS4 inh: inconclusive; GRP78 ERSR act: -4%; Six1-Eya2 inh: -89*; CtBP-E1A blk: -94*

Results for CCC(C)C1OC2(C=CC1C)CC1CC(C/C=C(\C)C(OC3CC(OC)C(OC4CC(OC)C(NC(C)=O)C(C)O4)C(C)O3)C(C)/C=C/C=C3\COC4C(O)C(C)=CC(C(=O)O1)C34O)O2 (stereo not given) (tested in a mixture with another compound) ?
GRP78 ERSR act: -11%

Results for O=C1C2C(c3ccccc3)C=CC(c3ccccc3)C2C(=O)N1CCCO (stereo not given) ?
Akt phos inh: -102%*; RGS4 inh: inconclusive; GRP78 ERSR act: -1%; Six1-Eya2 inh: -7; CtBP-E1A blk: 2

Results for O=C1CC(c2cccc(Cl)c2)Cc2nc(N3CCOCC3)ncc21 (stereo not given) ?
Akt phos inh: inactive; RGS4 inh: -10%; GRP78 ERSR act: 0%; Six1-Eya2 inh: 24; CtBP-E1A blk: 28

How did Oc1ccc(Cn2ccnc2)c2cccnc12 do in these assays?
Akt phos inh: inactive; RGS4 inh: 12%; GRP78 ERSR act: 1%; Six1-Eya2 inh: -83*; CtBP-E1A blk: -95*

Results for Cc1c(C)c2c(C)nn(-c3ccccc3)c2[nH]c1=O ?
Akt phos inh: -108%*; RGS4 inh: 20%; GRP78 ERSR act: 0%; Six1-Eya2 inh: -5; CtBP-E1A blk: 0

How did CC(C)Cc1nc2cc(NS(=O)(=O)N(C)C)cc(C(=O)N3CC4(C)CC3CC(C)(C)C4)c2n1C (stereo not given) do in these assays?
GRP78 ERSR act: -3%

Results for C[C@@H]1O[C@@]2(CS1)CN1CCC2CC1 ?
GRP78 ERSR act: -4%

What do the screens show for `[2H]c1c([2H])c([2H])c2c([nH]c(=S)n2C2CCN(CCCC(=O)c3ccc(F)cc3)CC2)c1[2H]`?
GRP78 ERSR act: -4%

What do the screens show for `Cc1ccc(-c2nc(NCCCN(C)C)c3ccccc3n2)cc1`?
Akt phos inh: inactive; GRP78 ERSR act: 3%; Six1-Eya2 inh: -20; CtBP-E1A blk: -2

What do the screens show for `CC(C)(C)c1cc(O)c(C(C)(C)C)cc1O`?
GRP78 ERSR act: 40µM*!

Assay outcomes (PubChem)
